Assay outcomes: PubChem, National Center for Advancing Translational Sciences (NCATS)
In the library only some 12% were active in any assay of this set; here they are far more common.
PI5P4Ka inh – blocks human PI5P4K alpha kinase activity | max response, % | PI5P4Kalpha enzyme, ADP-Glo luminescence, 60 min; hits give low values | hit rate 1.2% among 330,000 | P48426; active = max response of -50% or lower; inconclusive = between -30% and -50%; inactive = -30% or higher; note: value at the top dose of about 77 µM; % is set by controls: 0 for no effect and ±100 for the full control effect
Target sequence (P48426 whole entry, looked up): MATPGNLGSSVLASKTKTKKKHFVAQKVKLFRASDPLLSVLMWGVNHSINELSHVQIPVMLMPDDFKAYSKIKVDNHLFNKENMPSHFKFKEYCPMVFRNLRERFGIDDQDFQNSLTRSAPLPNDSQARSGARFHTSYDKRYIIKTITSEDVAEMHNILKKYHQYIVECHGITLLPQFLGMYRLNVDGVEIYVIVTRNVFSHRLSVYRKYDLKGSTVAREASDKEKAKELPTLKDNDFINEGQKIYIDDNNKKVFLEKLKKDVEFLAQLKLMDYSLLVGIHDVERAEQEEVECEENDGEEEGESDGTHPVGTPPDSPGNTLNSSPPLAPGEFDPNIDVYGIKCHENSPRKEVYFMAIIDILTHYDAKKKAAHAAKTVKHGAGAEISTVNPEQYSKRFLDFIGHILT
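Reactions run in 0.038 M HEPES pH 7.4, 0.28 mM EGTA, 0.1% CHAPS and 5% DMSO, with PI5P4Kalpha, substrate, compound and 5 microM ATP final, one hour at room temperature. Readout is ADP-Glo luminescence.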
G9a inh – blocks human histone lysine methyltransferase G9a; Potency, µM (top dose mostly 102 µM), inactives show at the top dose activity, negative = inhibition, most hits filed as inhibitors; Q96KQ7; G9a H3K9 monomethylation, AlphaScreen, 2 h; hit rate 8.8% among 350,000; note: potency is the fitted concentration of half-maximal effect; % is set by controls: 0 for no effect and ±100 for the full control effect; nearly all actives have a fitted effect of over 75% in size
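AlphaScreen read-out: biotin-H3K9 peptide (500 nM) methylation by 20 nM enzyme with 20 uM SAM, 2 h at room temperature after 15 min compound preincubation; anti-monomethyl H3K9 antibody plus donor/acceptor beads, 10 min dark.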
HP1b chromo inh – inhibitors of HP1-beta chromodomain binding to methylated histone tails; hit rate 0.56% among 390,000; AlphaScreen HP1-beta / biotin-H3K9me3 peptide binding; P83916; Potency, µM (highest dose often 114 µM), for inactives: at the top dose activity change, negative = inhibition, hits mostly inhibitors; note: potency is the fitted concentration of half-maximal effect; nearly all actives have a fitted effect of over 70% in size
Target sequence (P83916 whole entry, looked up): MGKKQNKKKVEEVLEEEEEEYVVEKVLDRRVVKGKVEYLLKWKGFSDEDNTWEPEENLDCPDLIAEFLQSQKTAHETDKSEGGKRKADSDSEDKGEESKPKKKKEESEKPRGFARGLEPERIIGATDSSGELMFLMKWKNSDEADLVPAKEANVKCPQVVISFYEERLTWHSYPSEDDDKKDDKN
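HP1-beta protein (50 nM final) preincubated 30 min at room temperature with biotinylated H3(1-18)K9me3 peptide (50 nM) in PBS pH 7.4, 0.01% Tween-20, then compound added for 30 min. AlphaScreen streptavidin donor/nickel chelate acceptor beads (10 ug/mL final), 30 min dark, luminescence read.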
PLK1 PBD inh – blocks phosphopeptide binding to human PLK1 polo-box domain; P53350; Plk1 PBD binding of FITC phosphopeptide, fluorescence polarization; hit rate 2.8% among 360,000; Potency, µM, without a hit: max response, negative = inhibition, actives largely listed as inhibitors; note: potency is the fitted concentration of half-maximal effect; series mostly up to about 57 µM; % is set by controls: 0 for no effect and ±100 for the full control effect; nearly all actives have a fitted effect of over 65% in size
BAZ2B block – inhibitors of human BAZ2B bromodomain | Potency, µM (series often up to 114 µM), without a hit: top-dose activity change, negative = inhibition, hits mostly inhibitors | Q9UIF8 | AlphaScreen BAZ2B-H3K14Ac peptide displacement | AID 504333 | hit rate 4.4% among 360,000; note: potency is the fitted concentration of half-maximal effect; % is set by controls: 0 for no effect and ±100 for the full control effect; nearly all actives have a fitted effect of over 60% in size
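Complex of BAZ2B and biotin-H3K14Ac (50 nM apiece) forms over 30 min at RT, then faces library compounds up to 110 uM for another 30 min; AlphaScreen beads added, 20 min dark incubation, luminescence read.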
JMJD2A Tudor inh – blocks the human JMJD2A Tudor domain; AID 504339; Potency, µM (titrated, usually from 114 µM), without a hit: top-dose activity change, negative = inhibition, usual class: inhibitors; AlphaScreen JMJD2A-Tudor / H3K4me3 peptide binding; O75164; hit rate 4.4% among 390,000; note: potency is the fitted concentration of half-maximal effect; % is set by controls: 0 for no effect and ±100 for the full control effect; nearly all actives have a fitted effect of over 50% in size
* hit, by the source's call; ? = inconclusive; / = no result shown; [ ] = remark or other dose. Unless noted, calls come from the whole dose curve; as a rule, active = well fitted curve in the direction sought with a large enough effect; inconclusive = small, poorly fitted or top-dose-only effect, or another doubt; inactive = no such curve, though single readings can be large; an effect the other way counts as inactive or inconclusive.

SMILES	PI5P4Ka inh	G9a inh	HP1b chromo inh	PLK1 PBD inh	BAZ2B block	JMJD2A Tudor inh
COc1ccc(N2CCN(C(=O)c3ccc(Cn4nc(C)c([N+](=O)[O-])c4C)o3)CC2)cc1	2	3.5µM*	-9%	-5%	?	-34%
CCOC(=O)c1ccc(-n2c(-c3ccco3)nc3ccccc3c2=O)cc1	-2	-5%	25%	-4%	-28%	-23%
CC(C)CC(=O)Nc1c(C(=O)N2CCN(c3ccccc3)CC2)oc2ccccc12	/	14µM*	25%	/	-34%	-32%
C#CCOCCOCCOCCNc1nc(N2CCN(C(=O)[C@H](CCCCN)n3cc(CN)nn3)CC2)nc(N2CCN(C(=O)[C@H](CCCCN)n3cc([C@@H](N)[C@H](C)CC)nn3)CC2)n1	2	/	29%	4%	/	-35%
COc1cc(-c2nc(-c3ccc4c(c3)-c3ccccc3S4(=O)=O)c(-c3ccccc3)[nH]2)cc(OC)c1OC	10	45µM*	18%	-4%	-2%	-28%
Cc1ccc2[nH]c(=O)c(CN(CCO)Cc3nnnn3Cc3ccco3)cc2c1	/	/	24%[57 µM]	/	/	-8%[57.1 µM]
CCc1cccc(NC(=O)C2CCCN2S(=O)(=O)c2ccc3nc(-c4ccccc4)[nH]c3c2)c1 (stereo unspecified)	/	-31%[59 µM]	27%	/	-29%	-15%
Cc1ccc(-c2nc3s/c(=C\c4ccco4)c(=O)n3n2)cc1	/	50µM*	-14%	-9%	50µM*	50µM*
CC(=O)N1CCN(c2ccc(NCc3ccco3)cc2)CC1	/	9%[0.501 µM]	32%	/	?	-17%
Cc1ccc2sc(-c3ccc(NC(=O)CCN4C(=O)c5ccccc5C4=O)cc3)nc2c1	/	-12%[59 µM]	/	/	13%	/
COc1ccc(/C=C2/C(=O)N=C(N)N2C)cc1OC	-5	-35%[59 µM]	43%	1%	0%	-10%
Cc1cccc(-n2c(O)c(C=Nc3ccc4c(c3)OCO4)c3ccccc3c2=O)n1	-18	-42%	28%	-23%	-5%	0%
COc1ccc(S(=O)(=O)N(C)C[C@H]2Oc3ncc(C#CC4(O)CCCC4)cc3C(=O)N([C@@H](C)CO)C[C@@H]2C)cc1	0	/	/	-26%	/	/
COC(=O)c1ccc(C(=S)N2CCOCC2)cc1	0	?	?	12µM*	0%	-14%
Cc1ccc(-c2csc(/C(C#N)=C(\O)CCl)n2)cc1	?	35µM*	-2%	?	-29%	?
CCCCc1ccc(-c2nc(NC(=O)C3C4CCC(O4)C3C(=O)O)sc2C)cc1 (stereo unspecified)	/	50µM*	/	/	?	/
CN(CCOc1ccccc1)CCOc1ccccc1	-4	11%	-19%	-14%	-22%	-27%
Cc1ccc(N2CCN(C(=S)Nc3ccccc3C)CC2)cc1	2	1%[0.501 µM]	32%	5%	10%	-4%
CC1=C2C3OC(=O)C(C)C3CCC2(C)C=C(Cl)C1=O (stereo unspecified)	1	/	/	1%	/	/
Cc1c(C(=O)OCc2ccccc2)[nH]c2c1C(=O)CC(c1ccc(N(C)C)cc1)C2 (stereo unspecified)	/	2%[59 µM]	27%	/	1%	-10%
CCNC(=O)N1CCN(CCCC(c2ccc(F)cc2)c2ccc(F)cc2)CC1	-4	-15%[59 µM]	-5%	-2%	4%	-22%
CC(=O)OC(COc1ccccc1)Cn1cnc2cc(C)c(C)cc21 (stereo unspecified)	-4	-5%[59 µM]	25%	-6%	?	-16%
COc1ccc(C2c3c(ncn(CCCN4CCOCC4)c3=N)Oc3ccc4ccccc4c32)cc1OC (stereo unspecified)	3	?	8%	-16%	-23%	?
O=C1C=C(Nc2ccccc2C(=O)O)c2ccccc2C1=O	?	/	16µM*	11µM*	35µM*	22µM*
Cc1nnc(SCc2ccccc2Cl)c2cc3occc3n12	/	13µM*	-14%	/	28µM*	?
SMILES	PI5P4Ka inh	G9a inh	HP1b chromo inh	PLK1 PBD inh	BAZ2B block	JMJD2A Tudor inh
O=C1CS/C(=N\N=C\c2ccco2)N1c1ccccc1	?	?	2%	-30%	50µM*	?
O=[N+]([O-])c1ccc(Cl)c(CN2CCN(c3ncc(Cc4ccccc4)cn3)CC2)c1	-2	/	/	-5%	/	/
COc1ccc(CCN(C(=O)/C=C/C(=O)O)C2CC(=O)N(c3ccccc3)C2=O)cc1 (stereo unspecified)	7	-29%	47%	-10%	-18%	-15%
COc1cc(/C=N/N(C)S(=O)(=O)c2ccc(C)cc2)cc([N+](=O)[O-])c1O	?	?	-2%	-2%	?	-31%
N#C/C(=C/c1ccccc1[N+](=O)[O-])c1nc(C2CC2)cs1	2	?	?	2%	10µM*	89µM*
Cc1ccc(S(=O)(=O)c2nc(-c3ccccc3)oc2SCC(=O)NCC2CCCO2)cc1 (stereo unspecified)	3	45µM*	-2%	-18%	-3%	-31%
O=C(Nc1ccccc1N1CCCC1)C1CCN(S(=O)(=O)c2cccc(C(F)(F)F)c2)CC1	-6	14µM*	43%	-2%	?	?
Cc1ccc2[nH]c3c(=O)n(CC(=O)N4CCCCC4)ncc3c2c1	/	-10%[59 µM]	37%	/	8%[57.1 µM]	-1%
O=C(O)COc1ccc(/C=C/C(=O)c2ccc(C3CCCCC3)cc2)cc1	5	22µM*	-2%	24µM*	-16%	-34%
NC(=O)c1cc(-c2csc(NCCc3ccccc3)n2)ccc1O	-19	35µM*	?	30µM*	56µM*	?
Cc1cc2oc(C(=O)N(Cc3ccc(N(C)C)cc3)Cc3ccco3)c(C)c2cc1Cl	/	13µM*	?	/	13µM*	13µM*
CC1(NC(=O)Cn2cc(C(F)(F)F)ccc2=O)CCS(=O)(=O)C1 (stereo unspecified)	3	15%[59 µM]	28%	-10%	-3%	-7%
